Numbering of substitutions follows the chain as printed.
Experiments:
Assay in all cases: PBM; 200 nM protein, PBS
Conditions in all cases: dsDNA, one strand shown
[1] = biological target: CRX (Homo sapiens, UniProt O43186 26-111)
[2] = biological target: CRX (Homo sapiens, UniProt O43186 26-111, E42D)
[3] = biological target: PITX2 (Homo sapiens, UniProt Q99697 72-157)
[4] = biological target: CRX (Homo sapiens, UniProt O43186 26-111, R41L)
[5] = biological target: ALX3 (Homo sapiens, UniProt O95076 139-225, N203Q)
[6] = biological target: ALX3 (Homo sapiens, UniProt O95076 139-225)
[7] = biological target: ALX3 (Homo sapiens, UniProt O95076 139-225, L168Q)
[8] = biological target: ALX3 (Homo sapiens, UniProt O95076 139-225, L168V)
[9] = biological target: ALX3 (Homo sapiens, UniProt O95076 139-225, N203S)
[10] = biological target: MSX2 (Homo sapiens, UniProt P35548 130-214, R199I)
[11] = biological target: MSX2 (Homo sapiens, UniProt P35548 130-214)
[12] = biological target: MSX2 (Homo sapiens, UniProt P35548 130-214, F161Y)
[13] = biological target: PROP1 (Homo sapiens, UniProt O75360 56-141)
[14] = biological target: PROP1 (Homo sapiens, UniProt O75360 56-141, F88S)
[15] = biological target: ALX1 (Homo sapiens, UniProt Q15699 118-204, L144V)
[16] = biological target: ALX1 (Homo sapiens, UniProt Q15699 118-204, L144R)
[17] = biological target: ALX1 (Homo sapiens, UniProt Q15699 118-204)
[18] = biological target: T1, NKX2-6 (Homo sapiens, UniProt A6NCS4 118-204)
T1 sequence: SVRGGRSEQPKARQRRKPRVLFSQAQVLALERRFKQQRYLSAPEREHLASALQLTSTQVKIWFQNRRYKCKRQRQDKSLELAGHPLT

[19] = biological target: T2, NKX2-6 (Homo sapiens, UniProt A6NCS4 118-204, F151L)
T2 sequence: T1 sequence with F34L

Sequence of CRX (Homo sapiens, UniProt O43186 26-111, R41L) (O43186 26-111 R41L): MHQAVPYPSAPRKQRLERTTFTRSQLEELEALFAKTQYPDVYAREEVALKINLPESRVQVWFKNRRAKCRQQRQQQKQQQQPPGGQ
Sequence of CRX (Homo sapiens, UniProt O43186 26-111) (O43186 26-111): as the sequence (O43186 26-111 R41L) above, with L16R counted along it
Sequence of CRX (Homo sapiens, UniProt O43186 26-111, E42D) (O43186 26-111 E42D): as the sequence (O43186 26-111 R41L) above, with L16R, E17D counted along it
Sequence of ALX1 (Homo sapiens, UniProt Q15699 118-204, L144V) (Q15699 118-204 L144V): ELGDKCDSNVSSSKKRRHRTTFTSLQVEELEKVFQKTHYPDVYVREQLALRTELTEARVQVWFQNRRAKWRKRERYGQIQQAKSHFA
Sequence of MSX2 (Homo sapiens, UniProt P35548 130-214) (P35548 130-214): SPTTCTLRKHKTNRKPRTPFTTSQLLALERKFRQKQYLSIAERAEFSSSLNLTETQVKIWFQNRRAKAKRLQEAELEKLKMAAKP
Sequence of ALX1 (Homo sapiens, UniProt Q15699 118-204) (Q15699 118-204): as the sequence (Q15699 118-204 L144V) above, with V27L counted along it
Sequence of ALX1 (Homo sapiens, UniProt Q15699 118-204, L144R) (Q15699 118-204 L144R): as the sequence (Q15699 118-204 L144V) above, with V27R counted along it
Sequence of MSX2 (Homo sapiens, UniProt P35548 130-214, F161Y) (P35548 130-214 F161Y): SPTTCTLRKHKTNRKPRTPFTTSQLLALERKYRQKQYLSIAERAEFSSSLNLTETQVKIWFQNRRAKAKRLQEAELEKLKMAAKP
Sequence of ALX3 (Homo sapiens, UniProt O95076 139-225, L168Q) (O95076 139-225 L168Q): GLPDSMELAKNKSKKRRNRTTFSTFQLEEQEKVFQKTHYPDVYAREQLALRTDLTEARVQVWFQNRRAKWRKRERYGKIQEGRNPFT
Sequence of PROP1 (Homo sapiens, UniProt O75360 56-141, F88S) (O75360 56-141 F88S): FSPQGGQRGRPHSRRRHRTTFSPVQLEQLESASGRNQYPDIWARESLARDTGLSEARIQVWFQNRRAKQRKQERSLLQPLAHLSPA
Sequence of ALX3 (Homo sapiens, UniProt O95076 139-225) (O95076 139-225): as the sequence (O95076 139-225 L168Q) above, with Q30L counted along it
Sequence of PROP1 (Homo sapiens, UniProt O75360 56-141) (O75360 56-141): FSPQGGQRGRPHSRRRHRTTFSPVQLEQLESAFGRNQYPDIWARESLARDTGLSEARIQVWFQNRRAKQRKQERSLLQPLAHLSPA
Sequence of ALX3 (Homo sapiens, UniProt O95076 139-225, N203S) (O95076 139-225 N203S): as the sequence (O95076 139-225 L168Q) above, with Q30L, N65S counted along it
Sequence of ALX3 (Homo sapiens, UniProt O95076 139-225, L168V) (O95076 139-225 L168V): as the sequence (O95076 139-225 L168Q) above, with Q30V counted along it
Sequence of ALX3 (Homo sapiens, UniProt O95076 139-225, N203Q) (O95076 139-225 N203Q): as the sequence (O95076 139-225 L168Q) above, with Q30L, N65Q counted along it
Sequence of MSX2 (Homo sapiens, UniProt P35548 130-214, R199I) (P35548 130-214 R199I): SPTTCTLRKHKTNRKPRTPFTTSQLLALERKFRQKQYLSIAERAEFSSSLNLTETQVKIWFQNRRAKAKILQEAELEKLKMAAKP

**Q.** Which results are given for ATAGATTA?
**A.** binding signal [1]: 12.7 upbm affinity estimate (log intensity, higher = more binding, comparable within an allelic series); binding signal [2]: 12.5 upbm affinity estimate (log intensity, higher = more binding, comparable within an allelic series); binding signal [3]: 12.3 upbm affinity estimate (log intensity, higher = more binding, comparable within an allelic series); binding signal [4]: 12.3 upbm affinity estimate (log intensity, higher = more binding, comparable within an allelic series)

**Q.** With AGGTGCGG as the sequence, how does the binding signal [1] read?
**A.** 8.42 upbm affinity estimate (log intensity, higher = more binding, comparable within an allelic series)

**Q.** What about the binding signal [2] of the same sequence?
**A.** 8.46 upbm affinity estimate (log intensity, higher = more binding, comparable within an allelic series)

**Q.** And the binding signal [5]?
**A.** 7.78 upbm affinity estimate (log intensity, higher = more binding, comparable within an allelic series)

**Q.** And the binding signal [6]?
**A.** 7.66 upbm affinity estimate (log intensity, higher = more binding, comparable within an allelic series)

**Q.** What about the binding signal [7] of the same sequence?
**A.** 7.81 upbm affinity estimate (log intensity, higher = more binding, comparable within an allelic series)

**Q.** And the binding signal [8]?
**A.** 7.75 upbm affinity estimate (log intensity, higher = more binding, comparable within an allelic series)

**Q.** And the binding signal [4]?
**A.** 8.35 upbm affinity estimate (log intensity, higher = more binding, comparable within an allelic series)

**Q.** And the binding signal [9]?
**A.** 7.79 upbm affinity estimate (log intensity, higher = more binding, comparable within an allelic series)

**Q.** Which results are given for CGGGGTGC?
**A.** binding signal [1]: 8.16 upbm affinity estimate (log intensity, higher = more binding, comparable within an allelic series); binding signal [2]: 8.25 upbm affinity estimate (log intensity, higher = more binding, comparable within an allelic series); binding signal [10]: 9.55 upbm affinity estimate (log intensity, higher = more binding, comparable within an allelic series); binding signal [11]: 9.66 upbm affinity estimate (log intensity, higher = more binding, comparable within an allelic series); binding signal [12]: 9.67 upbm affinity estimate (log intensity, higher = more binding, comparable within an allelic series); binding signal [4]: 8.31 upbm affinity estimate (log intensity, higher = more binding, comparable within an allelic series)

**Q.** Which binding signal [1] does the source give for CTAATCTC here?
**A.** 13 upbm affinity estimate (log intensity, higher = more binding, comparable within an allelic series)

**Q.** What about the binding signal [2] of the same sequence?
**A.** 13 upbm affinity estimate (log intensity, higher = more binding, comparable within an allelic series)

**Q.** What about the binding signal [3] of the same sequence?
**A.** 12.6 upbm affinity estimate (log intensity, higher = more binding, comparable within an allelic series)

**Q.** What about the binding signal [13] of the same sequence?
**A.** 8.84 upbm affinity estimate (log intensity, higher = more binding, comparable within an allelic series)

**Q.** What about the binding signal [14] of the same sequence?
**A.** 7.25 upbm affinity estimate (log intensity, higher = more binding, comparable within an allelic series)

**Q.** And the binding signal [4]?
**A.** 12.7 upbm affinity estimate (log intensity, higher = more binding, comparable within an allelic series)

**Q.** AAATCTGC was tested. Which binding signal [1] did it give?
**A.** 10.8 upbm affinity estimate (log intensity, higher = more binding, comparable within an allelic series)

**Q.** What about the binding signal [2] of the same sequence?
**A.** 10.6 upbm affinity estimate (log intensity, higher = more binding, comparable within an allelic series)

**Q.** What about the binding signal [15] of the same sequence?
**A.** 8.09 upbm affinity estimate (log intensity, higher = more binding, comparable within an allelic series)

**Q.** What about the binding signal [16] of the same sequence?
**A.** 8 upbm affinity estimate (log intensity, higher = more binding, comparable within an allelic series)

**Q.** What about the binding signal [4] of the same sequence?
**A.** 10.6 upbm affinity estimate (log intensity, higher = more binding, comparable within an allelic series)

**Q.** What about the binding signal [17] of the same sequence?
**A.** 8.23 upbm affinity estimate (log intensity, higher = more binding, comparable within an allelic series)

**Q.** How did the binding signal [1] turn out when CGGACACG was run?
**A.** 8.06 upbm affinity estimate (log intensity, higher = more binding, comparable within an allelic series)

**Q.** What about the binding signal [2] of the same sequence?
**A.** 8.04 upbm affinity estimate (log intensity, higher = more binding, comparable within an allelic series)

**Q.** What about the binding signal [15] of the same sequence?
**A.** 6.53 upbm affinity estimate (log intensity, higher = more binding, comparable within an allelic series)

**Q.** What about the binding signal [16] of the same sequence?
**A.** 6.6 upbm affinity estimate (log intensity, higher = more binding, comparable within an allelic series)

**Q.** What about the binding signal [4] of the same sequence?
**A.** 8.13 upbm affinity estimate (log intensity, higher = more binding, comparable within an allelic series)

**Q.** What about the binding signal [17] of the same sequence?
**A.** 6.41 upbm affinity estimate (log intensity, higher = more binding, comparable within an allelic series)

**Q.** Which results are given for GGATTATA?
**A.** binding signal [1]: 13.5 upbm affinity estimate (log intensity, higher = more binding, comparable within an allelic series); binding signal [2]: 13.6 upbm affinity estimate (log intensity, higher = more binding, comparable within an allelic series); binding signal [3]: 13.2 upbm affinity estimate (log intensity, higher = more binding, comparable within an allelic series); binding signal [4]: 13.7 upbm affinity estimate (log intensity, higher = more binding, comparable within an allelic series)

**Q.** For TGGATTAA, which binding signal [1] is on record?
**A.** 13.4 upbm affinity estimate (log intensity, higher = more binding, comparable within an allelic series)

**Q.** What about the binding signal [2] of the same sequence?
**A.** 13.5 upbm affinity estimate (log intensity, higher = more binding, comparable within an allelic series)

**Q.** What about the binding signal [3] of the same sequence?
**A.** 13.3 upbm affinity estimate (log intensity, higher = more binding, comparable within an allelic series)

**Q.** What about the binding signal [4] of the same sequence?
**A.** 13.2 upbm affinity estimate (log intensity, higher = more binding, comparable within an allelic series)

**Q.** With CCTCTGAC as the sequence, how does the binding signal [1] read?
**A.** 7.95 upbm affinity estimate (log intensity, higher = more binding, comparable within an allelic series)

**Q.** And the binding signal [2]?
**A.** 8.28 upbm affinity estimate (log intensity, higher = more binding, comparable within an allelic series)

**Q.** What about the binding signal [3] of the same sequence?
**A.** 7.92 upbm affinity estimate (log intensity, higher = more binding, comparable within an allelic series)

**Q.** And the binding signal [4]?
**A.** 8.19 upbm affinity estimate (log intensity, higher = more binding, comparable within an allelic series)

**Q.** Which binding signal [1] does the source give for AGATTAAT here?
**A.** 12.9 upbm affinity estimate (log intensity, higher = more binding, comparable within an allelic series)

**Q.** What about the binding signal [2] of the same sequence?
**A.** 12.9 upbm affinity estimate (log intensity, higher = more binding, comparable within an allelic series)

**Q.** What about the binding signal [3] of the same sequence?
**A.** 12.6 upbm affinity estimate (log intensity, higher = more binding, comparable within an allelic series)

**Q.** What about the binding signal [4] of the same sequence?
**A.** 12.5 upbm affinity estimate (log intensity, higher = more binding, comparable within an allelic series)

**Q.** GGGATTAA was tested. Which binding signal [1] did it give?
**A.** 13.7 upbm affinity estimate (log intensity, higher = more binding, comparable within an allelic series)

**Q.** And the binding signal [2]?
**A.** 13.8 upbm affinity estimate (log intensity, higher = more binding, comparable within an allelic series)

**Q.** What about the binding signal [3] of the same sequence?
**A.** 13.6 upbm affinity estimate (log intensity, higher = more binding, comparable within an allelic series)

**Q.** What about the binding signal [4] of the same sequence?
**A.** 13.7 upbm affinity estimate (log intensity, higher = more binding, comparable within an allelic series)

**Q.** Which results are given for AATAATCC?
**A.** binding signal [1]: 13.4 upbm affinity estimate (log intensity, higher = more binding, comparable within an allelic series); binding signal [2]: 13.4 upbm affinity estimate (log intensity, higher = more binding, comparable within an allelic series); binding signal [3]: 13 upbm affinity estimate (log intensity, higher = more binding, comparable within an allelic series); binding signal [11]: 11.5 upbm affinity estimate (log intensity, higher = more binding, comparable within an allelic series); binding signal [12]: 11.3 upbm affinity estimate (log intensity, higher = more binding, comparable within an allelic series); binding signal [4]: 13.4 upbm affinity estimate (log intensity, higher = more binding, comparable within an allelic series)

**Q.** With ACGCCAGC as the sequence, how does the binding signal [1] read?
**A.** 8.41 upbm affinity estimate (log intensity, higher = more binding, comparable within an allelic series)

**Q.** What about the binding signal [2] of the same sequence?
**A.** 8.28 upbm affinity estimate (log intensity, higher = more binding, comparable within an allelic series)

**Q.** And the binding signal [18]?
**A.** 9.57 upbm affinity estimate (log intensity, higher = more binding, comparable within an allelic series)

**Q.** And the binding signal [19]?
**A.** 9.3 upbm affinity estimate (log intensity, higher = more binding, comparable within an allelic series)

**Q.** And the binding signal [4]?
**A.** 8.46 upbm affinity estimate (log intensity, higher = more binding, comparable within an allelic series)
